From PubChem BioAssay AID1625 (Sanford-Burnham Center for Chemical Genomics, 2009)
Out of some 190,000 compounds screened, about 570 (0.3%) were called active.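 Rule for the calls: active = z-score above 3 at 5 µM with at least 500 cells counted in the well; inconclusive = wells under 500 cells, flagged as cytotoxic or low count; inactive = the rest.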 Many of the other results were omitted from the sample, so actives are more common in it than they were.

test: insulin promoter activators in MIN6 cells, imaging, high-content screening, mouse beta cells (AID 1625); details: MIN6 insulin promoter-GFP reporter, at 5 µM; cell count: measured here: cytotoxicity, nuclei count; z-score: stronger effect = higher value;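 for cell count: total cells summed across four imaged fields per well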

Structure (SMILES)	cell count [cells]	z-score
Cc1oc(-c2ccccc2F)nc1CS(=O)(=O)CC(=O)NCCCN(C)C1CCCCC1	1560	0.14 (inactive)
O=C(Nc1ccc(Cl)cc1)/C(=C1\CCCN1)[N+](=O)[O-]	1400	0.56 (inactive)
COc1ccc(OC)c(-c2csc(NC(=O)C3=NNC(=O)CC3)n2)c1	1110	1.47 (inactive)
C=CCNC(=S)N1CCN(CCN=Cc2c(C)[nH]n(-c3ccc([N+](=O)[O-])cc3)c2=O)CC1	1470	1.08 (inactive)
COc1ccc(OC)c(S(=O)(=O)NCCC(C)C)c1	1220	-0.95 (inactive)
CN1CCN(C(c2cc3cc4c(cc3[nH]c2=O)OCCO4)c2nnnn2C2CCCC2)CC1 (centres undefined)	1180	-0.16 (inactive)
Cc1cc2c(c(=O)n1Cc1ccco1)C(c1ccccc1)C(C#N)=C(N)O2 (centres undefined)	961	-0.43 (inactive)
N#CCCCn1c(O)c(N=NC(=O)C(O)c2ccccc2)c2ccccc21 (centres undefined)	1150	0.15 (inactive)
COc1ccccc1Nc1nc(N)nc(CSC(=S)N2CCOCC2)n1	1080	-0.34 (inactive)
CCOC(=O)CSc1nc2c(sc(=S)n2CCc2ccccc2)c(=O)n1Cc1ccco1	1440	-0.59 (inactive)
S=c1[nH]nc(-c2cccs2)n1/N=C/c1cn(-c2ccccc2)nc1-c1ccc(Cl)cc1	941	-0.14 (inactive)
Cc1occc1C(=O)N1CCCc2ccccc21	1220	0.1 (inactive)
CCOc1c2ccc(C(=O)NCc3ccc4c(c3)OCO4)cc2nn1C	1870	0.4 (inactive)
CCN(CC)c1ccc(C(=O)N/N=C/c2ccc(N3CCOCC3)cc2)cc1	1830	3.38 (active)
CSc1ccc(CN2C(=O)NC3(CCCCCC3)C2=O)cc1	1210	-0.36 (inactive)
C/C(=N\Nc1cccc(C(=O)O)c1)c1ccc2c(c1)Nc1ccccc1S2	1020	-0.12 (inactive)
COc1ccccc1CNC(=O)CCn1c(=O)sc2ccccc21	1300	-0.13 (inactive)
CC12CN(NC(=O)c3ccc(Cl)cc3)C3(C#N)CC1CCC23C (centres undefined)	1610	-0.1 (inactive)
CC(=O)Nc1nc(C)c(-c2csc(Nc3ccc(S(N)(=O)=O)cc3)n2)s1	1500	-2.49 (inactive)
COc1ccc(-c2nc(CCNC(=O)c3ccc(Br)o3)cs2)cc1	1790	-0.21 (inactive)
Cn1ccc(NC(=O)Nc2ccc(Cl)cc2)n1	1320	0.16 (inactive)
Cc1c(C(=O)N2CCCc3ccccc32)sc2nc(-c3ccccc3)cn12	661	1.22 (inactive)

Structure (SMILES)	cell count [cells]	z-score
Cc1ccc(-n2c(Cc3cccs3)nnc2SCC(=O)OC(C)C)cc1	993	3.05 (active)
CC(C)N1CCC(NC(=O)Nc2ccccc2)CC1	1410	-0.24 (inactive)
O=C(CCCN1C(=O)/C(=C/c2ccccc2)SC1=S)Nc1ccc(O)cc1	1550	-0.31 (inactive)
CC(C)OCCCNC(=O)C1CC(=O)N(C2CCCCCCC2)C1 (centres undefined)	1560	-0.3 (inactive)
CCOc1c(Nc2cccc(Cl)c2)c(=O)c1=O	1030	0.15 (inactive)
C=CCC(Nc1ccccc1)c1cccc(OC)c1OC (centres undefined)	1080	-0.62 (inactive)
CN1CCN(CCNC(=O)Nc2ccc([N+](=O)[O-])cc2)CC1	1230	0.23 (inactive)
CCCS(=O)(=O)C(=C1Nc2ccccc2N1)S(=O)(=O)CCC	1240	0.09 (inactive)
CCCCCOC(=O)C1=C(C)Nc2nnnn2C1c1ccc(OC)c(OC)c1OC (centres undefined)	1410	3.26 (active)
Cn1nc(C(C)(C)C)c([N+](=O)[O-])c1C(N)=O	1080	-0.1 (inactive)
O=C(CS(=O)(=O)Cc1ccccc1)NCC1CCCO1 (centres undefined)	1220	-0.17 (inactive)
COc1ccc(Nc2cc(=O)n(-c3ccccc3)c3c2c(=O)n(C)c(=O)n3C)cc1	991	0.04 (inactive)
CCOC(=O)c1ccc(S(=O)(=O)N(CCO)Cc2cc3cc(OC)c(OC)cc3[nH]c2=O)cc1	1080	-0.14 (inactive)
COc1ccc(OC)c(-c2c(=O)n(OCc3ccccc3Br)c3ccccc3[n+]2[O-])c1	1330	-0.44 (inactive)
OC(c1ccccc1)C(CN1CCOCC1)c1ccccc1 (centres undefined)	1160	-0.19 (inactive)
Cc1cc(/C=N/n2cnnc2)c(C)n1-c1cccc(C(=O)O)c1	1240	4.18 (active)
CC(C)(C)c1cc(C(=O)NCc2cccnc2)ccn1	1480	4.34 (active)
S=C(NCCc1ccccc1)N1CCn2cccc2C1c1ccncc1 (centres undefined)	1320	0.43 (inactive)
COc1cccc(NCCC(=O)c2cccc([N+](=O)[O-])c2)c1	1430	-0.59 (inactive)
NS(=O)(=O)c1cccc(NC(=O)CSc2nc3ccccc3n2-c2ccccc2)c1	1570	-0.28 (inactive)
CCCn1nc2cc(C(=O)NCc3ccccc3)ccc2c1OCC	1430	4.73 (active)
O=C(CC1Nc2ccccc2NC1=O)Nc1ccccc1NC(=O)CC1Nc2ccccc2NC1=O (centres undefined)	1140	0.1 (inactive)

Structure (SMILES)	cell count [cells]	z-score
CN(CC(=O)Nc1ccc(F)cc1)CC(=O)Nc1ccc(Cl)c(S(=O)(=O)N2CCOCC2)c1	1070	-0.46 (inactive)
CCOc1cccc(/C=C/c2ccc3ccccc3n2)c1OC(C)=O	1230	-0.46 (inactive)
O=C(CSc1nc2ccccc2s1)Nc1ccc(C(=O)O)cc1	1290	0.75 (inactive)
Cc1cc(C)nc(N2CCC(C(=O)Nc3ccc4c(c3)OCCO4)CC2)n1	1130	3.37 (active)
Clc1ccc2nc(-c3ccccc3)nc(C(Cl)Cl)c2c1	892	-0.12 (inactive)
CCOCCCN(C(=O)Cn1nnc(-c2ccc(OC)c(OC)c2)n1)C(CC)C(=O)NC1CCCC1 (centres undefined)	1200	1.26 (inactive)
Cc1oc(C(N)=O)cc1COc1ccc(C(N)=O)cc1	1120	-0.28 (inactive)
Cc1ccc(C(=O)N/C(=C\c2ccco2)C(=O)N2CCSCC2)cc1C	1360	-0.32 (inactive)
COc1c(C=O)c(CCN(C)C(=O)c2ccc(F)cc2)cc2c1OCO2	1010	0.62 (inactive)
Cc1ccccc1NC(=S)NNC(=O)c1cccc(Br)c1	1120	0.03 (inactive)
CCOc1ccc(NC(=S)N2CCCCCC2)cc1	1240	-0.11 (inactive)
CCOc1cccc(SCc2noc(C(=O)NC(C)C)c2C(=O)O)c1	1590	-0.64 (inactive)
O=S(=O)([N-]c1nc2ccccc2nc1-[n+]1ccc(Cc2ccccc2)cc1)c1ccc(Br)s1	1020	-0.15 (inactive)
COc1ccc(-c2nnn(CC(=O)N(CCO)C(C(=O)NC3CCCC3)c3ccc(F)cc3)n2)cc1 (centres undefined)	941	3.28 (active)
Cc1ccc(Oc2nc(-c3ccccn3)nc3ccccc23)cc1	1010	-0.89 (inactive)
O=C(O)C#Cc1cccc2ccccc12	952	-0.45 (inactive)
CCCCNC(=O)c1onc(CSc2cccc(OC)c2)c1C(=O)O	1420	-0.14 (inactive)
Nc1nc(O)c(CC(=O)O)s1	1490	-0.64 (inactive)
CC(=O)N(OCc1ccc(OC(C)C)c(Cl)c1)C(C)=O	1050	-0.14 (inactive)
CCOc1c2ccc(C(=O)NCc3ccc(OC(F)(F)F)cc3)cc2nn1C	1370	2.39 (inactive)
COc1ccccc1N1CCN(C(=O)CSc2ncnc3c2cnn3-c2ccc(C)c(C)c2)CC1	959	-0.23 (inactive)
O=C(Cc1ccccc1)N1N=C(c2ccncc2)CC1(O)C(F)(F)F (centres undefined)	1110	-0.48 (inactive)

Structure (SMILES)	cell count [cells]	z-score
Cc1cc(/C=N/Nc2ccc([N+](=O)[O-])cn2)c(C)n1-c1cccc(C(=O)O)c1	1080	-0.44 (inactive)
O=C1CN(C(=O)COC(=O)c2cnc(Cl)c(Cl)c2)c2ccccc2N1	1340	0.22 (inactive)
CC1=NNC(=O)C1CC(=O)N/N=C/c1ccncc1 (centres undefined)	1010	1.19 (inactive)
O=C(COC(=O)C12CC3CC(CC(O)(C3)C1)C2)NC12CC3CC(CC(C3)C1)C2	1360	-1.25 (inactive)
O=C(CCN1C(=O)/C(=C/c2cccs2)SC1=S)NNC(=O)c1cccc(O)c1	1100	3.43 (active)
CCCN(c1ccc(C)cc1)c1nc(=O)c2cccnc2s1	1150	0.79 (inactive)
Cc1ccc(CNC(=O)CC2Sc3ccccc3NC2=O)cc1 (centres undefined)	1420	-0.57 (inactive)
O=C(CCn1nnc2ccccc2c1=O)N[C@@H](Cc1c[nH]c2ccccc12)C(=O)O	1030	0.15 (inactive)
CCOC(=O)C1CCN(C(=O)Nc2cccc(OC)c2)CC1	1010	-0.44 (inactive)
O=C1CC(c2ccccc2)CC(O)=C1C=NCCN1CCOCC1 (centres undefined)	1300	-0.21 (inactive)
Cc1cccc(C(=O)Nc2ccccc2C(=O)NCc2cccnc2)c1	1550	0.35 (inactive)
[O-][N+]12CCCCC1CCCC2CO (centres undefined)	977	0.05 (inactive)
CSc1nc(-c2ccco2)nn1C(=O)c1ccccc1Cl	983	-0.05 (inactive)
COc1ccc(C2C(C(=O)Nc3ccccc3OC)=C(C)Nc3nnnn32)c(OC)c1 (centres undefined)	1590	0.06 (inactive)
C1=C(N2CCOCC2)/C(=C/c2nc3ccccc3[nH]2)CC1	905	3.43 (active)
CN1CCNC(=O)C1CC(=O)NCCC1=CCCCC1 (centres undefined)	1390	3.77 (active)
CC(C)CNC(=O)C(=O)NCc1ccccc1	1620	-0.28 (inactive)
COCc1cc(=O)[nH]c(SC)n1	1140	-0.01 (inactive)
O=C1CCCC(O)=C1C=NCCc1ccccc1	1000	3.02 (active)
CC1CCN(c2ccc([N+](=O)[O-])cc2C(N)=O)CC1	1470	0.15 (inactive)
CC(C)CN(CC(C)C)CC(O)CN(c1ccccc1)S(=O)(=O)c1ccccc1[N+](=O)[O-] (centres undefined)	1100	-1.15 (inactive)
